This is a sample that favours compounds with a hit; in the whole collection about 6.6% have one here.
Gli-Sufu antag – antagonists of Gli-Sufu signaling. 340,000 tested, 0.74% active. inhibition, % at 5 µM. Sufu-KO-LIGHT fibroblasts, Gli luciferase reporter luminescence;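 active means inhibition above about 55%, limit read from the data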
MPTP block – permeability transition pore inhibition; isolated mouse mitochondria, Ca2+ swelling absorbance, 30 min; inhibition, % at 10 µM; 360,000 tested, 1.4% active; AID 602449;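 active means inhibition of 50% or more, scaled per plate between neutral and stimulator controls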
Mdm2-MdmX inh – disrupts the human Mdm2-MdmX interaction; inhibition, % at 8 µM; O15151+Q00987; SaOS-2 split-luciferase Mdm2/MdmX complementation, luminescence; AID 485346; 330,000 tested, 3% active;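 active means inhibition of at least 50% at 8 µM in the primary screen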
Target sequence (O15151 whole entry, looked up): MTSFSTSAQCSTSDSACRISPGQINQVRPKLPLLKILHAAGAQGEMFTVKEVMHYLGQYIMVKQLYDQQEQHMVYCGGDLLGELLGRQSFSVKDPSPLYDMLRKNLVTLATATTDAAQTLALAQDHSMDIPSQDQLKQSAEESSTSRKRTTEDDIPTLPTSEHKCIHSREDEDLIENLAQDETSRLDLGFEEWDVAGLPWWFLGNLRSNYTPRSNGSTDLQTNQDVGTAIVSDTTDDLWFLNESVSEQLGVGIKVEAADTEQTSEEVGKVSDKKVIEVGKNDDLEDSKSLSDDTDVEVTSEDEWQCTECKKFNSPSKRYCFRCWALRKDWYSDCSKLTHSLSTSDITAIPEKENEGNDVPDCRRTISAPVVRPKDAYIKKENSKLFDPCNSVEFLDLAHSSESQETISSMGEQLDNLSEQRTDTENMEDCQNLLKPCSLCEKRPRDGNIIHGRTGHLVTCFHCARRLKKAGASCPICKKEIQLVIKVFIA
Target sequence (Q00987 whole entry, looked up): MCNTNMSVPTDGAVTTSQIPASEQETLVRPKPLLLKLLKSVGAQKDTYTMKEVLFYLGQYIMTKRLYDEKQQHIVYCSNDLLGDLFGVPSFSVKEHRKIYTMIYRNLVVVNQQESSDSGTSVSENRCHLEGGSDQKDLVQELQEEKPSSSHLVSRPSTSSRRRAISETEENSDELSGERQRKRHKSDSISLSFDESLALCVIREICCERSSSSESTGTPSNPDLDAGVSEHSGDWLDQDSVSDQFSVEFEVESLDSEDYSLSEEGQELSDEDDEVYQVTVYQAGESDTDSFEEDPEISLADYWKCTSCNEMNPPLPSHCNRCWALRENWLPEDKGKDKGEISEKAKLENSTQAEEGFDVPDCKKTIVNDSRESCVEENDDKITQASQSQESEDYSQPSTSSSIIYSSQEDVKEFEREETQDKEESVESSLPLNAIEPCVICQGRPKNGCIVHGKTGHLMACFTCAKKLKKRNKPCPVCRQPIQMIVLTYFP
CSC inhib – blocks cancer stem cells; cancer stem cell-like cells viability, luminescence; inhibition, % at 7.5 µM; 300,000 tested, 1.1% active; in the data active means inhibition above about 75%; tested in HMLE shEcad cells
NR3A LBD binder – modulators (binders) of human NR3A ligand-binding domain; NR3A LBD differential scanning fluorimetry, Tm shift; 0% = protein alone, 100% = glycine-bound protein; Tm shift relative to glycine control, % at 25 µM; 340,000 tested, 2.5% active;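 active means melting temperature shift of at least 10% of the positive control shift, at one fixed dose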
Beta apoptosis – beta cell apoptosis inhibition; INS-1E cytokine-induced death, ATP luminescence, 48 h; percent of positive-control rescue, neutral wells zero; protection from apoptosis, % (test concentration not listed); 300,000 tested, 0.8% active; AID 435005;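 active means Every replicate reaches about 75%, or at least half do and their mean reaches it too, limit read from the data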;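 further: higher means more ATP so stronger rescue from cytokine killing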
Mdm2-MdmX conf – confirmation of human Mdm2/MdmX interaction inhibitors; shares compounds with Mdm2-MdmX inh; Mdm2-MdmX binding, luminescent assay; inhibition, % at 8 µM; 10,000 tested, 55% active; AID 489028; in the data active means inhibition above about 40%
Full FLuc ctr – counter-screen for Mdm2/MdmX inhibitors: full-length luciferase. shares compounds with Mdm2-MdmX inh. SaOS-2 full-length luciferase counterscreen, luminescence. inhibition, % at 8 µM. 6,200 tested, 77% active. AID 504607;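 active means mean inhibition at 8 µM reaching about 37%, which flags the compound as non-specific, limit read from the data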;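 further: p53-null SaOS-2 cells with luciferase driven by a doxycycline-inducible promoter; compound on cells about two nights before reading with doxycycline added after day one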
A number is an active result; i = inactive; nt = no result shown.

SMILES	Gli-Sufu antag	MPTP block	Mdm2-MdmX inh	CSC inhib	NR3A LBD binder	Beta apoptosis	Mdm2-MdmX conf	Full FLuc ctr
COc1cc(OC)cc(OC(=O)C2CCN(C3=NS(=O)(=O)c4ccccc43)CC2)c1	i	i	i	nt	i	i	nt	nt
CN(CC(=O)NCCc1ccccc1)S(=O)(=O)c1ccccc1	i	i	i	i	i	i	nt	nt
COc1ccc(NC(=O)c2cccc(N3C(=O)c4cccc([N+](=O)[O-])c4C3=O)c2)cc1	i	i	i	i	i	i	nt	nt
O=C(NCc1ccncc1)C(=O)NCC1OCCN1S(=O)(=O)c1ccccc1 (stereo not given)	nt	i	nt	nt	nt	nt	nt	nt
CCN(CC)c1ccc(N2C(=O)CSC2=S)cc1	i	i	i	i	i	i	nt	nt
C=CCNc1nc(-c2ccccn2)nnc1-c1ccccc1	i	i	55	i	i	i	60	41
CCOC(=O)N1CCN(c2c(F)cc3[nH]c(=S)[nH]c3c2Br)CC1	i	i	61	nt	i	i	58	47
C[C@H](CO)N1C[C@H](C)[C@H](CN(C)C(=O)Cc2cccnc2)Oc2ncc(Br)cc2C1=O	nt	i	nt	nt	nt	nt	nt	nt
CC(C)(C)OC(=O)N1CCN(C(=O)c2ncn3c2c(=O)[nH]c2ccccc23)CC1	nt	i	nt	nt	nt	nt	nt	nt
COC(=O)C[C@@H]1C[C@@H]2c3cc(NS(=O)(=O)c4ccc(F)cc4)ccc3O[C@@H]2[C@@H](CO)O1	nt	i	nt	nt	nt	nt	nt	nt
CC(=O)N1CCC(=NNc2ccnc3cc(Cl)ccc23)CC1	i	i	i	i	i	i	nt	nt
COc1cc(NC(=O)c2cccs2)c(C(=O)OCC(=O)NC(C)c2ccccc2)cc1OC (stereo not given)	i	i	i	i	i	i	nt	nt
O=C(CCCN1C(=O)/C(=C\c2cccs2)SC1=S)Nc1ccc(O)cc1	i	i	78	nt	i	i	71	i
CCOC(=O)c1[nH]c2c(c1C)C(=O)CC(c1ccco1)C2 (stereo not given)	i	i	60	i	i	i	59	84
CNC(=O)CCc1nc(-c2ccc(C(C)(C)C)cc2)no1	i	i	i	i	i	i	nt	nt
Cc1c(Cl)cccc1N=C1SCCN1C(=O)CN1C(=O)NC2(CCCC2)C1=O	i	i	78	i	i	i	45	69
COc1ccccc1C(=O)NC(=Nc1nc2ccccc2o1)NC(=O)c1ccccc1OC	i	i	88	i	i	i	55	88
CCN1CCN(CCCN(Cc2ccco2)C(=S)Nc2ccc(Cl)cc2)CC1	i	i	i	i	i	i	nt	nt
CN1C[C@@H]2[C@@H]3C(=O)N(C)C(=O)[C@@H]3[C@](C)(C1=O)N2C(=O)c1ccc(Cl)c(Cl)c1	i	i	nt	nt	i	nt	nt	nt
Cc1cc(NC(=O)c2cncc(Br)c2)ccc1NC(=O)c1cc2ccccc2o1	i	i	74	i	i	i	51	i
Cc1ccc(Nc2nc(-c3sc(NC(=O)c4ccc([N+](=O)[O-])cc4)nc3C)cs2)cc1	nt	nt	i	i	nt	i	nt	nt
CCOC(=O)/C(=C/c1ccc(OC(=O)c2ccncc2)cc1)C(C)=O	i	i	i	i	i	i	nt	nt
CCn1c(=O)c2c(cnn2C)c2ccccc21	i	i	80.9	i	i	i	i	nt
N/C(=N\OC(=O)N1CCOCC1)c1ccc(Br)cc1	i	i	100	i	i	i	59	134
CCc1ccccc1NC(=O)CN1CCN(C(=O)C2CCN(C(=O)/C=C/c3ccccc3)CC2)CC1	i	i	i	i	i	i	nt	nt
SMILES	Gli-Sufu antag	MPTP block	Mdm2-MdmX inh	CSC inhib	NR3A LBD binder	Beta apoptosis	Mdm2-MdmX conf	Full FLuc ctr
CCOc1ccc(C(=O)OCC(=O)NC(C)C)cc1	i	i	i	i	i	i	nt	nt
NC(N)=Nc1nc(-c2ccccc2)c2ccccc2n1	i	i	62.3	i	i	nt	i	nt
O=C(CCl)N(Cc1cc(=O)[nH]c2ccccc12)c1ccccc1	i	i	100	i	i	i	100	53
Oc1ccc[n+](CCCCC[n+]2cccc(O)c2)c1	i	i	i	i	i	i	nt	nt
Cc1ccc(C(=O)NCC(=O)OCC(=O)c2ccccc2)s1	i	i	i	i	i	i	nt	nt
NS(=O)(=O)c1ccc(N2N=C(c3ccc(Br)cc3)CC2c2ccc(F)cc2)cc1 (stereo not given)	i	i	72	125	39	i	i	75
CCCCn1c(=N)n(CC(=O)c2ccc([N+](=O)[O-])cc2)c2ccccc21	nt	nt	55	i	nt	i	i	nt
C[C@@H]1CN([C@@H](C)CO)C(=O)Cc2cc(NC(=O)Nc3cccc4ccccc34)ccc2O[C@@H]1CN(C)S(C)(=O)=O	i	i	i	i	i	i	nt	nt
CSc1c(CC(=O)Nc2ccccc2)n(Cc2ccccc2)c2ccccc12	i	i	60	i	i	i	i	nt
O=C(CCSCc1ccc(Cl)cc1)NC1CCCC1	i	i	i	i	i	i	nt	nt
COc1cccc(NC(=O)N2CCN(c3nnnn3-c3ccccc3)CC2)c1	i	i	i	i	i	i	nt	nt
O=C(Cn1ncc2ccccc2c1=O)Nc1cccc(C(F)(F)F)c1	nt	i	nt	nt	nt	nt	nt	nt
Cc1cc(N/N=C/c2ccccc2[N+](=O)[O-])nc(-n2nc(C)cc2C)n1	i	i	53	i	i	128	i	43
Cc1cccc(NC(=O)CSc2nnc(-c3ccncc3)n2CC2CCCO2)c1 (stereo not given)	i	i	i	i	i	i	nt	nt
CC(=O)NC(c1ccc(C)cc1)c1cc([N+](=O)[O-])c2cccnc2c1O (stereo not given)	i	i	68	104	i	i	68	i
CCOC(=O)c1sc(NC(=O)c2ccc(S(=O)(=O)N3CCCCCC3)cc2)nc1-c1ccccc1	i	i	i	i	i	i	nt	nt
CN1C(=O)Nc2cccc3cccc1c23	i	i	52	i	i	i	i	nt
Cc1ccc(NS(=O)(=O)c2cc(-c3n[nH]c(=O)c4ccccc34)ccc2C)cc1	i	i	64.0	i	i	i	65.7	50.2
Cc1ccc(S(=O)(=O)c2nc(S(C)(=O)=O)sc2N2CCCCC2C)cc1 (stereo not given)	i	i	57	i	i	i	41	40
COc1cc(OC)cc(C(=O)Nc2ccccc2-c2nnn(CC(=O)Nc3cc(C)on3)n2)c1	i	i	71	i	i	i	i	nt
CCOC(=O)c1ccc(NC(=O)NCCc2ccccc2OC)cc1	i	i	i	i	i	i	nt	nt
COc1ccc(C2c3c(ncn(CCN4CCOCC4)c3=N)Oc3ccc4ccccc4c32)cc1OC (stereo not given)	i	i	63.6	i	i	i	i	58.7
Cc1cccn2c(=O)c3cc(C(=O)NCCc4ccccc4)c(=N)n(Cc4ccco4)c3nc12	i	i	100	i	i	i	92	i
COc1ccc(-c2csc(NC(=S)NC(=O)c3ccc(S(=O)(=O)N(C)C)cc3)n2)cc1OC	i	i	70.4	i	i	i	i	nt

Bioassay records: PubChem, several laboratories
